The source of these data is PubChem BioAssay (NCI).

Common to all, as to experiment: NCI-60 one-dose screen, 48 h (100 = growth as untreated, 0 = no growth, -100 = all killed)
In one assay the test system is A549/ATCC NSCLC. The note with it: 10 µM unless noted.
The subject of the next assay is DU-145 prostate. To be noted: 10 µM unless noted.
The next assay concerns K-562 leukemia. To be noted: 10 µM unless noted.
A further assay concerns RXF 393 renal. The note with it: 10 µM unless noted.
A further assay deals with SF-295 CNS. To be noted: 10 µM unless noted.
The next assay has as its system UACC-257 melanoma. The note with it: 10 µM unless noted.
A further assay deals with HT29 colon. To be noted: 10 µM unless noted.
The test system of a further assay is SNB-75 CNS. The note with it: 10 µM unless noted.
Another assay relates to SK-MEL-2 melanoma. The note with it: 10 µM unless noted.
Another assay relates to ACHN renal. The note with it: 10 µM unless noted.
The next assay relates to CAKI-1 renal. The note with it: 10 µM unless noted.
Another assay deals with A498 renal. To be noted: 10 µM unless noted.
The next assay has as its system HL-60(TB) leukemia. The note with it: 10 µM unless noted.
In the next assay the test system is OVCAR-5 ovarian. The note with it: 10 µM unless noted.
The subject of another assay is OVCAR-4 ovarian. To be noted: 10 µM unless noted.
Another assay has as its system SK-OV-3 ovarian. The note with it: 10 µM unless noted.
Another assay relates to HS 578T breast. To be noted: 10 µM unless noted.
The test system of the next assay is NCI/ADR-RES ovarian. The note with it: 10 µM unless noted.
The subject of a further assay is T-47D breast. To be noted: 10 µM unless noted.
The next assay has as its system BT-549 breast. To be noted: 10 µM.

The panel holds about 83,000 compounds, 20% with a hit somewhere; the sample as a whole holds those more often.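 Percent growth is the endpoint: 0 to 100 indicates growth inhibition (40 means 60% inhibition), 0 means no net growth, and negative values indicate cell death.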 Unmarked numbers belong to inactive results. Activity calls are given as the source filed them. The calls were made as follows: active = growth percent below 10; inactive = the rest.

For `COc1cc(N(CCCl)CCCl)ccc1C=Nc1ccccc1C(=O)O`, the growth in the assay with A549/ATCC NSCLC is 92.6%; in the assay with DU-145 prostate, 104%; in the assay on K-562 leukemia, 95%; in the assay on RXF 393 renal it was 102%; in the assay with SF-295 CNS, 98%; in the assay on UACC-257 melanoma it was 91%. Moreover, the growth with HT29 colon was 98.2%; in the assay with SNB-75 CNS, 85.8%; in the assay on SK-MEL-2 melanoma, 113%; in the assay on ACHN renal, 97%; with CAKI-1 renal it was 98.7%; in the assay with A498 renal it was 66.3%. The growth in the assay with HL-60(TB) leukemia was 94.8%; in the assay with OVCAR-5 ovarian, 108%; in the assay on OVCAR-4 ovarian, 104%; in the assay with SK-OV-3 ovarian it was 105%; with HS 578T breast it was 81.5%; in the assay with NCI/ADR-RES ovarian, 102%. The growth is 97.6% in the assay on T-47D breast and 106% in the assay with BT-549 breast.

With `O=[N+]([O-])c1ccc(/C=C/C=C/c2ccc(S(=O)(=O)F)cc2)c(Cl)c1`, the growth is 98.6% with A549/ATCC NSCLC; 107% with DU-145 prostate; 96.1% with K-562 leukemia; 92.2% with RXF 393 renal; 93.1% in the assay on SF-295 CNS; 96.5% in the assay on UACC-257 melanoma. Besides, the growth was 96% in the assay with HT29 colon; 71.7% with SNB-75 CNS; 84% with SK-MEL-2 melanoma; 102% with ACHN renal; 98.3% in the assay with CAKI-1 renal; 100% with A498 renal. Also, the growth in the assay with HL-60(TB) leukemia was 91.9%; with OVCAR-5 ovarian it was 112%; in the assay on OVCAR-4 ovarian, 87.5%; with SK-OV-3 ovarian, 98%; in the assay on HS 578T breast, 111%; in the assay with NCI/ADR-RES ovarian it was 104%. Also, the growth was 86.2% with T-47D breast and 100% with BT-549 breast.

For `O=C1NC(=O)C(=Cc2cn(Cc3ccccc3)c3ccccc23)C(=O)N1`, the growth in the assay on DU-145 prostate was 100%; with K-562 leukemia, 63.5%; in the assay on RXF 393 renal it was 86.9%; with SF-295 CNS, 37.2%; in the assay with UACC-257 melanoma, 34.2%; with HT29 colon it was 105%. Further, the growth was 77.6% in the assay with SNB-75 CNS; 105% in the assay with SK-MEL-2 melanoma; 92.7% with ACHN renal; 62.4% in the assay on CAKI-1 renal; -72.6% (active) with A498 renal; 96.3% with HL-60(TB) leukemia. In addition, the growth in the assay on OVCAR-5 ovarian was 18.4%; in the assay with OVCAR-4 ovarian, 68.3%; with SK-OV-3 ovarian, 53.2%; in the assay on HS 578T breast, 78%; in the assay with NCI/ADR-RES ovarian, 106%; in the assay on T-47D breast, 55.9%. In the assay on BT-549 breast, the growth was 77.6%.

Consider `COc1ccc(C2SCC(=O)Nc3c2c(C)nn3-c2nc3ccc(C)cc3s2)cc1O` (centres undefined), for which the growth in the assay on A549/ATCC NSCLC is 29.3%; in the assay with DU-145 prostate it was 73.5%; in the assay on K-562 leukemia, 9.45% (active); in the assay on RXF 393 renal, 50.2%; with SF-295 CNS, 32.4%; in the assay with UACC-257 melanoma, 70.1%. Also, the growth with HT29 colon is 10.5%; in the assay with SNB-75 CNS, 32.6%; with SK-MEL-2 melanoma it was -1.24% (active); in the assay on ACHN renal it was 44.2%; in the assay with CAKI-1 renal it was 31.1%; with A498 renal it was 40.9%. Further, the growth is 3.8% (active) in the assay with HL-60(TB) leukemia; 67.2% in the assay with OVCAR-5 ovarian; 72.7% with OVCAR-4 ovarian; 44.2% with SK-OV-3 ovarian; 42.2% in the assay with HS 578T breast; 17.3% in the assay on NCI/ADR-RES ovarian.

Turning to `CCCCCCCCCCOc1ccc(C(=O)Oc2ccc(CSP3(=O)OCC4OC(n5ccc(=O)[nH]c5=O)C(F)C4OP(=O)(O)OCC4OC(n5cnc6c(N)ncnc65)C(F)C4O3)cc2)cc1` (centres undefined), the growth in the assay on A549/ATCC NSCLC is 85.9%; with DU-145 prostate, 106%; in the assay on K-562 leukemia, 66.1%; with RXF 393 renal it was 72.6%; with SF-295 CNS it was 105%; in the assay with UACC-257 melanoma it was 21.3%. The growth in the assay on HT29 colon was 79.3%; in the assay with SNB-75 CNS it was 102%; in the assay on SK-MEL-2 melanoma, 76.3%; in the assay with A498 renal it was 6.69% (active); in the assay on HL-60(TB) leukemia, -12.8% (active); in the assay with OVCAR-5 ovarian, 116%. The growth with OVCAR-4 ovarian was 58.8%; in the assay with SK-OV-3 ovarian it was 97.8%; with HS 578T breast, 111%; with NCI/ADR-RES ovarian it was 105%; in the assay with T-47D breast, 96.4%; in the assay with BT-549 breast it was 87.7%.

`CC(=O)[O][Hg][c]1ccccc1`: the growth was -97.9% (active) in the assay with DU-145 prostate; -21% (active) with K-562 leukemia; -92% (active) with RXF 393 renal; 13.6% in the assay with SF-295 CNS; -47.9% (active) with HT29 colon; -65.9% (active) in the assay on SNB-75 CNS. Besides, the growth with SK-MEL-2 melanoma was -52.9% (active); with CAKI-1 renal it was -69.7% (active); with A498 renal, -46.6% (active); in the assay on HL-60(TB) leukemia, -27.5% (active); in the assay with OVCAR-4 ovarian it was -25.2% (active); in the assay with SK-OV-3 ovarian it was -5.18% (active). For the same molecule, the growth is 16.4% in the assay with HS 578T breast, -39.1% (active) in the assay on NCI/ADR-RES ovarian, -42.1% (active) with T-47D breast and -96.7% (active) with BT-549 breast.

In the case of `CCOC(=O)/C(C#N)=C/c1ccc(N(CCCl)CCCl)cc1`, the growth was 85.2% with A549/ATCC NSCLC; 98.8% in the assay with DU-145 prostate; 98.6% in the assay on K-562 leukemia; 93.3% with RXF 393 renal; 43.6% in the assay with SF-295 CNS; 103% in the assay with UACC-257 melanoma. Further, the growth is 92.5% in the assay on HT29 colon; 73.3% in the assay on SNB-75 CNS; 99.2% with SK-MEL-2 melanoma; 72.8% in the assay with ACHN renal; -9.24% (active) in the assay with CAKI-1 renal; 95.5% in the assay with A498 renal. Moreover, the growth with HL-60(TB) leukemia is 85.2%; in the assay with OVCAR-5 ovarian it was 106%; with OVCAR-4 ovarian, 61.5%; with SK-OV-3 ovarian it was 92.6%; in the assay on HS 578T breast, 103%; in the assay with NCI/ADR-RES ovarian it was 94.8%. Besides, the values for the growth in the assay with T-47D breast and in the assay on BT-549 breast were 80.6% and 95.3%, respectively.

Turning to `CC(=O)Nc1ccc(Cc2ccc(NC(C)=O)cc2)cc1`, the growth is 95% in the assay with A549/ATCC NSCLC; 130% in the assay on DU-145 prostate; 112% with K-562 leukemia; 89.4% with RXF 393 renal; 108% in the assay on SF-295 CNS; 99.1% in the assay with UACC-257 melanoma. Moreover, the growth with HT29 colon is 104%; in the assay on SNB-75 CNS, 93.4%; with SK-MEL-2 melanoma, 125%; in the assay on ACHN renal it was 101%; in the assay on CAKI-1 renal, 88.9%; with A498 renal, 129%. The growth was 49.1% in the assay on HL-60(TB) leukemia; 90.7% with OVCAR-5 ovarian; 99% in the assay with OVCAR-4 ovarian; 121% in the assay on HS 578T breast; 95.9% with NCI/ADR-RES ovarian; 103% in the assay with T-47D breast. Further, the growth in the assay with BT-549 breast is 117%.

Consider `O=C(C(=O)N1CCCC1)c1cn(CCCCCn2cc(C(=O)C(=O)N3CCCC3)c3ccccc32)c2ccccc12`, for which the growth is 85.2% in the assay on A549/ATCC NSCLC; 100% in the assay on DU-145 prostate; 68.8% in the assay on K-562 leukemia; 108% with RXF 393 renal; 93.9% in the assay with SF-295 CNS; 102% with UACC-257 melanoma. The growth was 74.9% in the assay with SNB-75 CNS; 114% in the assay with SK-MEL-2 melanoma; 87.8% with ACHN renal; 73.9% in the assay on CAKI-1 renal; 94.1% with A498 renal; 109% in the assay with HL-60(TB) leukemia. For the same molecule, the growth in the assay on OVCAR-5 ovarian was 106%; in the assay with OVCAR-4 ovarian, 73%; in the assay on SK-OV-3 ovarian it was 103%; with HS 578T breast, 94.4%; in the assay on NCI/ADR-RES ovarian, 84.4%; with T-47D breast, 91.3%. For the same molecule, the growth with BT-549 breast is 90%.
